In ChEMBL document CHEMBL2218924, “A broad activity screen in support of a chemogenomic map for kinase signalling research and drug discovery” (Biochem J, 2013):

What was measured:
[1] = molecular target: ALK tyrosine kinase receptor (Homo sapiens) (UniProt Q9UM73); conditions: at 10 µM
[2] = molecular target: T1, Activin receptor type-1B (Homo sapiens) (UniProt P36896); conditions: at 1 µM
T1 sequence (whole entry): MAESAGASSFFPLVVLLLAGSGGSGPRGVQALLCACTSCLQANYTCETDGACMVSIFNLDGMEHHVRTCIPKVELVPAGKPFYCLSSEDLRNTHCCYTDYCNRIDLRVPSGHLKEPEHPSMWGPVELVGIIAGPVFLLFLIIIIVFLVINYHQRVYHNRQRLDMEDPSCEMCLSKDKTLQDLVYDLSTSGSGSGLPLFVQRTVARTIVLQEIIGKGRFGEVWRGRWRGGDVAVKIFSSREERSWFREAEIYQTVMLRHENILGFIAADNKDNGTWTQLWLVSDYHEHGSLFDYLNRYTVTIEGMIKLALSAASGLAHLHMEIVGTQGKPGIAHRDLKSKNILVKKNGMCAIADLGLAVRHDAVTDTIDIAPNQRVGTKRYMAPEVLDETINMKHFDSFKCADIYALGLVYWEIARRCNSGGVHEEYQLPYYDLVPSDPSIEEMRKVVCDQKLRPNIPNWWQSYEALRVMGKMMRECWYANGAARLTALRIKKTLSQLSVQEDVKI

[3] = molecular target: T1, Activin receptor type-1B (Homo sapiens); conditions: at 10 µM
[4] = molecular target: T2, AMP-activated protein kinase (AMPK) alpha-1/beta-1/gamma-1 (Homo sapiens) (UniProt P54619+Q9Y478+Q13131); conditions: at 1 µM
T2 sequence (P54619 whole entry): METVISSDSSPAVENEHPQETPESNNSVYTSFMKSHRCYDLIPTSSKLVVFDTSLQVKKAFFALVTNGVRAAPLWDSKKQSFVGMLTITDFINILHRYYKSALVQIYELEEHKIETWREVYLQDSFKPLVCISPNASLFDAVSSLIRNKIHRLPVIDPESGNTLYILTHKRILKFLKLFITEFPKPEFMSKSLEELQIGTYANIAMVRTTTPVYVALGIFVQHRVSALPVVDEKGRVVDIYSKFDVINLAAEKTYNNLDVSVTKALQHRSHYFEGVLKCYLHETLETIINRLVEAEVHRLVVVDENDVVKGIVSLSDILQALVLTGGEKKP
T2 sequence (Q13131 whole entry partner): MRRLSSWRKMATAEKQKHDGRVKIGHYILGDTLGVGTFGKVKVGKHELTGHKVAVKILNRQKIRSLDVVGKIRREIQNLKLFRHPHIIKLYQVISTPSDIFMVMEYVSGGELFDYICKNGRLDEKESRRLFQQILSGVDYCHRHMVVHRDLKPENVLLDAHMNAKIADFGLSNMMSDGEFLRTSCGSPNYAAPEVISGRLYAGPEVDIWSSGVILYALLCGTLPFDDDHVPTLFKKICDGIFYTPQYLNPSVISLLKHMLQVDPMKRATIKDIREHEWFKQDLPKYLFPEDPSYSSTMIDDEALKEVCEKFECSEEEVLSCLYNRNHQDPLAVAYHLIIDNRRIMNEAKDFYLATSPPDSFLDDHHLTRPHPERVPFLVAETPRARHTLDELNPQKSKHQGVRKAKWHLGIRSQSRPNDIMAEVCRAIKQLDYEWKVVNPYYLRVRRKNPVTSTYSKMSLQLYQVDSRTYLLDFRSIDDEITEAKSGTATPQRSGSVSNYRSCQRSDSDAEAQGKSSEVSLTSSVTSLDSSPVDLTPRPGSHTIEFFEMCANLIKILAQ
T2 sequence (Q9Y478 2-270 partner limits assumed): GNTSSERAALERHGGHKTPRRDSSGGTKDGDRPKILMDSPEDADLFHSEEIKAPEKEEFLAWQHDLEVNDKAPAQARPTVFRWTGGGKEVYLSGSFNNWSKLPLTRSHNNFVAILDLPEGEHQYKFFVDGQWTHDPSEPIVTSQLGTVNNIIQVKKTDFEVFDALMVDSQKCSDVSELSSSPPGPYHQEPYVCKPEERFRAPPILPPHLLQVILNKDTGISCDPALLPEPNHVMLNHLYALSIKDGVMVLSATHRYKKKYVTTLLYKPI

[5] = molecular target: T2, AMP-activated protein kinase (AMPK) alpha-1/beta-1/gamma-1 (Homo sapiens); conditions: at 10 µM
[6] = molecular target: T3, AMP-activated protein kinase, AMPK (Homo sapiens) (UniProt P54646+O43741+P54619+Q9UGJ0+Q9Y478+Q13131+Q9UGI9); conditions: at 1 µM
[7] = molecular target: T3, AMP-activated protein kinase, AMPK (Homo sapiens); conditions: at 10 µM
[8] = molecular target: T4, NUAK family SNF1-like kinase 1 (Homo sapiens) (UniProt O60285); conditions: at 1 µM
T4 sequence (whole entry): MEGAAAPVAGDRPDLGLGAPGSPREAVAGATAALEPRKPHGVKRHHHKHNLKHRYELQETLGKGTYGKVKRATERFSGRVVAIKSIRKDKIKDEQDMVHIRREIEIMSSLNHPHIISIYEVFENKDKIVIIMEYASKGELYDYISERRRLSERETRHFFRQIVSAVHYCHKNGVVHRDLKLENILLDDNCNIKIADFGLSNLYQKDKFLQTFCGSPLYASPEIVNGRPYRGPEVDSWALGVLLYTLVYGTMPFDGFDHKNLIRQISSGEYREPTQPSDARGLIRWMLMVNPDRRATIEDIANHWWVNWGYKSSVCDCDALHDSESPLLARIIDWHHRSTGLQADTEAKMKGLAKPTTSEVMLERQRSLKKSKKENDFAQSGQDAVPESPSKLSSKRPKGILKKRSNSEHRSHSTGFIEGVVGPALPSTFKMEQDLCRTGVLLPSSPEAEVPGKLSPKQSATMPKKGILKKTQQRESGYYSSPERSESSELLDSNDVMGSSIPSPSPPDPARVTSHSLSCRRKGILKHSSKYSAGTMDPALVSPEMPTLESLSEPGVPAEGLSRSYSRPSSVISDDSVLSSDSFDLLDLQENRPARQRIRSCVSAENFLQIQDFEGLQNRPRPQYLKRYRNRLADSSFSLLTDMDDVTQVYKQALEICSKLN

[9] = molecular target: T4, NUAK family SNF1-like kinase 1 (Homo sapiens); conditions: at 10 µM
[10] = molecular target: T5, Mitogen-activated protein kinase kinase kinase 5 (Homo sapiens) (UniProt Q99683); conditions: at 1 µM
T5 sequence (whole entry): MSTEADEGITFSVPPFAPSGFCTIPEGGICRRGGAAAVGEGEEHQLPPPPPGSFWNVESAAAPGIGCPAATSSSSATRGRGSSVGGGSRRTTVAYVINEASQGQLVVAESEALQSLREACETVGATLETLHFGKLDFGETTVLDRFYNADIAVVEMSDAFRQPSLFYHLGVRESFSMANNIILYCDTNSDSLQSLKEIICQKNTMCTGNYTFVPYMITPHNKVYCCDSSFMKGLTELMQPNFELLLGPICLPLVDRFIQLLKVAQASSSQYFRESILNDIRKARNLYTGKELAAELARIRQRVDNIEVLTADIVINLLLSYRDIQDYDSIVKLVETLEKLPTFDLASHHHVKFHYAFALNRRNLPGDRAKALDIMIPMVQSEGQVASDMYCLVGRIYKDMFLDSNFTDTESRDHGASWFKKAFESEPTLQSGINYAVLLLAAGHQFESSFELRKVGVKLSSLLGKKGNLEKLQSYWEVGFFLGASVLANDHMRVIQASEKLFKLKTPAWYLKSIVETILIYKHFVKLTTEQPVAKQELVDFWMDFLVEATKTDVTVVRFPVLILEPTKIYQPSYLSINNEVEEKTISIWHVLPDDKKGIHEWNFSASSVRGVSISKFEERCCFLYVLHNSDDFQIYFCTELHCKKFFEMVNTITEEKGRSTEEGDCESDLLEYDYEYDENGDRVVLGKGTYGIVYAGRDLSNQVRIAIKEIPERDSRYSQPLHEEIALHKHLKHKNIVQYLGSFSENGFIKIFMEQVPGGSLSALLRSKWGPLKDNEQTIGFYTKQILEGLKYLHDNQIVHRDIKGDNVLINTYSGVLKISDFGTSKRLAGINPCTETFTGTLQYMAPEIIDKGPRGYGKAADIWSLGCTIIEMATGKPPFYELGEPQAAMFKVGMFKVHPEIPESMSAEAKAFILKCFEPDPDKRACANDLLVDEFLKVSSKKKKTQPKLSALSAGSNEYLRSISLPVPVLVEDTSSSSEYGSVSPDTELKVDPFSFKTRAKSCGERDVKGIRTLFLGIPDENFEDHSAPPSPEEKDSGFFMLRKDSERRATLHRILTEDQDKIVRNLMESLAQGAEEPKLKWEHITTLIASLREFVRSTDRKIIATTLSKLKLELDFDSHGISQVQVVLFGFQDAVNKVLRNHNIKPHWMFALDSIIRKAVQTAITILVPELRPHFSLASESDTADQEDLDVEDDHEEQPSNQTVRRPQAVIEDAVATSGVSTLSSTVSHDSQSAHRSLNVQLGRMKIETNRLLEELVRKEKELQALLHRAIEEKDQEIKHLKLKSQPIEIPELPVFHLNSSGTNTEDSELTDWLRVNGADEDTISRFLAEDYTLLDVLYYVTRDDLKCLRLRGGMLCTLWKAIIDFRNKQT

Chain of ALK tyrosine kinase receptor (Homo sapiens) (Q9UM73 19-1620 limits assumed): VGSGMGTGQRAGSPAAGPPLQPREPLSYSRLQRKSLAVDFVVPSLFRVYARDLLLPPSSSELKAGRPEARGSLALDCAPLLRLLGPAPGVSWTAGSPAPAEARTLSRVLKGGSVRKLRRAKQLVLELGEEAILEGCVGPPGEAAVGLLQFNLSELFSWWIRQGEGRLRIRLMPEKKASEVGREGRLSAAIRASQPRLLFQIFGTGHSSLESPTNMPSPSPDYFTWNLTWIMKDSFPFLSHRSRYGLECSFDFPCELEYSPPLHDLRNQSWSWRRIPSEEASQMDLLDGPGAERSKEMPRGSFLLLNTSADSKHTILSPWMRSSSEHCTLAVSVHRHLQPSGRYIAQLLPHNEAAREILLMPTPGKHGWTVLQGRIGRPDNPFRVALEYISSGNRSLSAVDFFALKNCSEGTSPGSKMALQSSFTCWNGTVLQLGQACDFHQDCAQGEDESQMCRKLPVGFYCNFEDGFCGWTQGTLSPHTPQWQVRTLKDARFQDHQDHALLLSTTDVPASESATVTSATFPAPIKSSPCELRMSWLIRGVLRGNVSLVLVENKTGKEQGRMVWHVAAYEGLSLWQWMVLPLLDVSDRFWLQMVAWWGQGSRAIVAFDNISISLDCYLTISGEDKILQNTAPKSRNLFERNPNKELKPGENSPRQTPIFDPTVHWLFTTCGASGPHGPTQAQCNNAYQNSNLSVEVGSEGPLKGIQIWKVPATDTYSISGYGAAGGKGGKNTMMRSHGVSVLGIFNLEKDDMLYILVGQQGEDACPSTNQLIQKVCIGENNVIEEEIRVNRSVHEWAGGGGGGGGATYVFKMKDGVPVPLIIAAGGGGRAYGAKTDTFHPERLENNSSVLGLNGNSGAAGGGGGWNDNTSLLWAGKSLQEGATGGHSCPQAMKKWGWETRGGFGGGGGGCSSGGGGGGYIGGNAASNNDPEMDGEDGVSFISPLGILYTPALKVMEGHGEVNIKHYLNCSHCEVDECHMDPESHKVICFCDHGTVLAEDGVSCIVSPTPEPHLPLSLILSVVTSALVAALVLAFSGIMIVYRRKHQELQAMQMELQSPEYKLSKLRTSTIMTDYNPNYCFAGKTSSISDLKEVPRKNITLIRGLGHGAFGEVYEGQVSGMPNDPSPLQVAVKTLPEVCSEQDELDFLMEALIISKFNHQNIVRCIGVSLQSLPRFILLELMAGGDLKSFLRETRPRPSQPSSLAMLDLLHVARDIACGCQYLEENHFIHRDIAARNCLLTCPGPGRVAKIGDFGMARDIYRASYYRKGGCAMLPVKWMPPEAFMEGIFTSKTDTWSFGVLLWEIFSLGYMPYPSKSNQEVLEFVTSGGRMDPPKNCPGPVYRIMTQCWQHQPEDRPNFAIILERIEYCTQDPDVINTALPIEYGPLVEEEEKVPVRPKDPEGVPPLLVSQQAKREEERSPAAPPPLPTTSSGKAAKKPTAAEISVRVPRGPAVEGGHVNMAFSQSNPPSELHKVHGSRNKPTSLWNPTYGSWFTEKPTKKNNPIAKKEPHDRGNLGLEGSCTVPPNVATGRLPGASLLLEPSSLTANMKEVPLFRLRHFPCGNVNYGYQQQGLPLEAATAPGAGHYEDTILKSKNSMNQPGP

Structure (SMILES) | residual activity [1] | residual activity [2] | residual activity [3] | residual activity [4] | residual activity [5] | residual activity [6] | residual activity [7] | residual activity [8] | residual activity [9] | residual activity [10]
O=C(O)c1ccc2c3c1cccc3c(=O)n1c3ccccc3nc21 | 49% | 110% | 108% | 34% | 6% | 37% | 13% | 73% | 28% | 90%
N#C/C(=C(\N)Sc1ccc(N)cc1)c1ccccc1C(F)(F)F | 65% | 108% | 111% | 75% | 57% | 77% | 62% | 106% | 62% | 106%
O=C1NC(=O)c2cc(Nc3ccc(F)cc3)c(Nc3ccc(F)cc3)cc21 | 42% | 129% | 88% | 93% | 73% | 92% | 66% | 101% | 75% | 110%
Cn1cnc2cc3c(Nc4cccc(Br)c4)ncnc3cc21 | 59% | 123% | 82% | 90% | 69% | 102% | 65% | 99% | 80% | 113%
O=C(Nc1cccc(Nc2cc(Nc3cccc(C(F)(F)F)c3)ncn2)c1)C1CC1 | 22% | 126% | 124% | 97% | 73% | 103% | 74% | 90% | 127% | 104%
COc1cc2ncnc(Nc3ccc(Oc4ccccc4)cc3)c2cc1OC | 72% | 121% | 112% | 86% | 140% | 94% | 144% | 104% | 79% | 84%
CCN(CC)CCCCN1c2ccccc2Oc2ccc(Cl)cc21 | 132% | 136% | 100% | 116% | 100% | 131% | 112% | 115% | 87% | 96%
O=c1cc(-c2cccc3c2Sc2ccccc2S3)oc(N2CCOCC2)c1 | 84% | 88% | 97% | 108% | 90% | 102% | 95% | 102% | 83% | 102%
Oc1ccc(-c2nc(-c3ccc(F)cc3)c(-c3ccncc3)[nH]2)cc1 | 82% | 57% | 8% | 102% | 86% | 109% | 86% | 122% | 93% | 92%
Cn1nc2c3c(cccc31)C(=O)c1ccccc1-2 | 45% | 104% | 109% | 91% | 73% | 81% | 85% | 57% | 31% | 71%
CNc1cc2c(Nc3cccc(Br)c3)ncnc2cn1 | 72% | 121% | 116% | 100% | 80% | 91% | 86% | 100% | 80% | 103%
Cc1ccc(S(=O)(=O)/C=C/C#N)cc1 | 93% | 103% | 106% | 89% | 89% | 87% | 86% | 109% | 94% | 111%
CO[C@H]1[C@@H](OC)C[C@H](C)[C@@H](OC)C2=CC(=O)C=C(NC(=O)/C(C)=C/C=C/[C@H](OC)[C@@H](OC(N)=O)/C(C)=C/[C@@H]1C)C2=O | 50% | 112% | 112% | 94% | 78% | 92% | 78% | 93% | 94% | 88%
O=C1NC(=O)/C(=C/c2ccc3c(c2)OC(F)(F)O3)S1 | 77% | 127% | 102% | 81% | 66% | 96% | 70% | 91% | 87% | 85%
Ic1cccc(CSc2nnc(-c3ccncc3)o2)c1 | 68% | 98% | 105% | 35% | 25% | 45% | 32% | 105% | 60% | 80%
COc1cc2ncnc(N3CCN(C(=O)Nc4ccc(Oc5ccccc5)cc4)CC3)c2cc1OC | 49% | 104% | 97% | 79% | 97% | 99% | 101% | 107% | 82% | 79%
Cc1ccc(NC2=CC(=O)c3sc(C)nc3C2=O)cc1 | 93% | 105% | 113% | 88% | 84% | 94% | 107% | 108% | 89% | 110%
